From PubChem BioAssay (Tox21) come the findings set out here.

Experiment [1] is described as follows: qHTS assay to identify small molecule antagonists of the sonic hedgehog signaling (Shh) pathway (AID 1259369; calls by dose curve; further: nearly all actives have a fitted effect of over 45% in size). The essentials: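 Stable Gli1-Luc reporter NIH/3T3 clone; quantitative HTS in stimulated mode with conditioned medium. Luminescence measured after 24hr compound treatment at 37 C.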
(qHTS replaces the single test concentration by a dilution series.)

The target in experiment [2] is Estrogen receptor beta (Homo sapiens) (UniProt Q92731). The experiment can be described thus: qHTS assay to identify small molecule agonists of the estrogen receptor beta (ER-beta) signaling pathway (AID 1259377; active means well fitted activation curve with a large enough effect in the signal ratio in the repeat runs, not every such curve was filed as active; the % refers to the signal ratio). The method in brief:
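HEK293T ER-beta-UAS-bla; 2% charcoal-stripped FBS; cells pre-incubated 6 hr, compound 16 hr, 37C/5% CO2; LiveBLAzer B/G FRET substrate 2 h RT; fluorescence intensity read.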

The target is the same in experiment [3]. The experiment can be described thus: qHTS assay to identify small molecule antagonists of the estrogen receptor beta (ER-beta) signaling pathway (AID 1259378; active means well fitted inhibition curve with a large enough effect in the signal ratio in the repeat runs, not every such curve was filed as active; the % refers to the signal ratio; further: potency means the concentration at half of the fitted maximal effect). The essentials:
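Antagonist mode: compounds added to beta-lactamase reporter HEK293T ER-beta-UAS cells stimulated with E2 (1nM final), 16 hr at 37C. LiveBLAzer B/G FRET substrate, 2 hours room temperature, fluorescence read-out.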

Experiment [4] is described as follows: qHTS assay to identify small molecule agonists of the androgen receptor (AR) signaling pathway in the presence of an antagonist - cell viability counter screen (AID 1259379).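 Further: MDA-kb2 human breast cancer cells carrying an MMTV luciferase reporter; series mostly up to about 92 µM; nearly all actives have a fitted effect of over 25% in size.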 The essentials: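 Nilutamide-containing (3.0uM final) MDA-kb2 cultures, 3,000 cells/well, were treated with compounds across 15 concentrations. After 16 hr at 37C with no CO2, cell viability was determined by CellTiter-Fluor fluorescence in the luciferase assay wells.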

A short description of experiment [5]: qHTS assay to identify small molecule agonists of the estrogen receptor beta (ER-beta) signaling pathway - cell viability counter screen (AID 1259380). Further: nearly all actives have a fitted effect of over 30% in size. Further: potency means the concentration at half of the fitted maximal effect. The method in brief: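 Steps: plate ER-beta-UAS-bla HEK293T cells, rest 6 hr; add compounds in DMSO; incubate 16 hr at 37C, 5% CO2; add FRET substrate 2 hr; add CellTiter-Glo, wait 30 min at room temperature; read luminescence.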

Experiment [6] concerns the target Androgen receptor (Homo sapiens) (UniProt P10275). The experiment can be described thus: qHTS assay to identify small molecule agonists of the androgen receptor (AR) signaling pathway in the presence of an antagonist (AID 1259381; calls by dose curve; further: nearly all actives have a fitted effect of over 15% in size). The method in brief:
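Reporter-gene luminescence from MDA-kb2 cells exposed 16hr at 37C (0% CO2) to 15-point compound titrations with 3.0uM final nilutamide as AR antagonist.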

Experiment [7] is described as follows: qHTS assay to identify small molecule antagonists of the estrogen receptor beta (ER-beta) signaling pathway - cell viability counter screen (AID 1259382).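 Further: HEK293T cells carrying ER-beta-UAS-bla reporter stimulated with estradiol; series mostly up to about 92 µM; nearly all actives have a fitted effect of over 55% in size.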 The essentials:
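Viability is scored by CellTiter-Glo luminescence (30 min, room temperature) in ER-beta-UAS-bla HEK293T wells already read for reporter fluorescence. Compound exposure lasts 16 hr at 37C alongside 1nM 17-beta-estradiol in charcoal-stripped serum medium.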

In experiment [8] the target is Estrogen receptor (Homo sapiens) (UniProt P03372). The experiment can be described thus: qHTS assay to identify small molecule agonists of the estrogen receptor alpha (ER-alpha) signaling pathway in the presence of an antagonist (AID 1259383; calls by dose curve; further: top concentration of the series differs between compounds; nearly all actives have a fitted effect of over 15% in size). The method in brief:
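Readout was ERE-driven luciferase luminescence in VM7Luc4E2 cells, which express full-length ER-alpha endogenously. Compounds were tested at 15 concentrations for 22hr alongside 10.0nM ICI-182,780 (final concentration).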

Experiment [9] is described as follows: qHTS assay to identify small molecule agonists or antagonists of the thyroid stimulating hormone receptor (TSHR) signaling pathway - wild type cell line counter screen (AID 1259384; calls by dose curve). The method in brief:
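Counter screen in untransfected Hek293: compounds (15-point titration, triplicate) plus phosphodiesterase inhibitor Ro20-1724 added after 18 h plating; 30 min RT. Intracellular cAMP via competitive d2/cryptate immunoassay, 1 h incubation.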

In experiment [10] the target is Thyrotropin receptor (Homo sapiens) (UniProt P16473). The experiment can be described thus: qHTS assay to identify small molecule antagonists of the thyroid stimulating hormone receptor (TSHR) signaling pathway (AID 1259385; calls by dose curve; further: nearly all actives have a fitted effect of over 20% in size). The essentials: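 Antagonist mode: compound-treated TSHR-expressing HEK293 cells were stimulated with 1.5 ng/mL TSH (final) in presence of Ro20-1724 for 30 min at RT. HTRF cAMP detection after 1 h; each compound tested at 15 concentrations, triplicate.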
Chain of Thyrotropin receptor (Homo sapiens) (P16473 whole entry, looked up): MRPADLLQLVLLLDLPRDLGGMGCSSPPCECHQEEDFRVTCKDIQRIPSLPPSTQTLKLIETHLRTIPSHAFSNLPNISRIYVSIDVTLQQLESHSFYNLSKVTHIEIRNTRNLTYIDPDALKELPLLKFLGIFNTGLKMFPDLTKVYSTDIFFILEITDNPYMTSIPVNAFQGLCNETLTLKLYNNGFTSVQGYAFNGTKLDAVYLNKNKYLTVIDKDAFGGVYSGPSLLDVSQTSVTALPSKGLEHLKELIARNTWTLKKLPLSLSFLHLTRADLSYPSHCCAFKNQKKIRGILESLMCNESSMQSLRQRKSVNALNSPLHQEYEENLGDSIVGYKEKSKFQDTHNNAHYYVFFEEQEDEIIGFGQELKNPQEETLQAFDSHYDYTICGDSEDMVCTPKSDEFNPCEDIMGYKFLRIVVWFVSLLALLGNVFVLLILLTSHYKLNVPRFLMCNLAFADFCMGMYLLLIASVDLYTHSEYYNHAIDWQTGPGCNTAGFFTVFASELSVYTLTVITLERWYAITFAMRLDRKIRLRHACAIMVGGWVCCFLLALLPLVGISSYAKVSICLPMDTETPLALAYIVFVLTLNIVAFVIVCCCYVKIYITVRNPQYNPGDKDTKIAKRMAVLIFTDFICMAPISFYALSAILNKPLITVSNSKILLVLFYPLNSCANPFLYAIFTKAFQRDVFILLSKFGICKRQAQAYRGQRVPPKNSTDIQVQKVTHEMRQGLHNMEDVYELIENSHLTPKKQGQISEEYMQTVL

A short description of experiment [11]: qHTS assay to identify small molecule agonists of the estrogen receptor alpha (ER-alpha) signaling pathway in the presence of an antagonist - cell viability counter screen (AID 1259386).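 Further: cells exposed to compounds for 22 h at 37 °C before the viability read; nearly all actives have a fitted effect of over 30% in size.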 Further: potency means the concentration at half of the fitted maximal effect. The essentials:
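In this counter screen, compound effects on VM7Luc4E2 viability were tested in the presence of the antagonist ICI-182,780 at 10.0nM final. Compounds were dosed at 15 concentrations, exposure lasted 22hr, and the CellTiter-Fluor signal was read.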

For experiment [12], the target named is Progesterone receptor (Homo sapiens) (UniProt P06401). The experiment can be described thus: qHTS assay to identify small molecule agonists of the progesterone receptor (PR) signaling pathway (AID 1346784; calls by dose curve; further: nearly all actives have a fitted effect of over 30% in size). The essentials: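 Beta-lactamase reporter read-out: after 16 hr compound treatment at 37C and a further 2 hr at room temperature with LiveBLAzer B/G FRET substrate, fluorescence was measured in PR-UAS-bla HEK 293T cells grown in 2% charcoal-stripped serum.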
Chain of Progesterone receptor (Homo sapiens) (P06401 whole entry, looked up): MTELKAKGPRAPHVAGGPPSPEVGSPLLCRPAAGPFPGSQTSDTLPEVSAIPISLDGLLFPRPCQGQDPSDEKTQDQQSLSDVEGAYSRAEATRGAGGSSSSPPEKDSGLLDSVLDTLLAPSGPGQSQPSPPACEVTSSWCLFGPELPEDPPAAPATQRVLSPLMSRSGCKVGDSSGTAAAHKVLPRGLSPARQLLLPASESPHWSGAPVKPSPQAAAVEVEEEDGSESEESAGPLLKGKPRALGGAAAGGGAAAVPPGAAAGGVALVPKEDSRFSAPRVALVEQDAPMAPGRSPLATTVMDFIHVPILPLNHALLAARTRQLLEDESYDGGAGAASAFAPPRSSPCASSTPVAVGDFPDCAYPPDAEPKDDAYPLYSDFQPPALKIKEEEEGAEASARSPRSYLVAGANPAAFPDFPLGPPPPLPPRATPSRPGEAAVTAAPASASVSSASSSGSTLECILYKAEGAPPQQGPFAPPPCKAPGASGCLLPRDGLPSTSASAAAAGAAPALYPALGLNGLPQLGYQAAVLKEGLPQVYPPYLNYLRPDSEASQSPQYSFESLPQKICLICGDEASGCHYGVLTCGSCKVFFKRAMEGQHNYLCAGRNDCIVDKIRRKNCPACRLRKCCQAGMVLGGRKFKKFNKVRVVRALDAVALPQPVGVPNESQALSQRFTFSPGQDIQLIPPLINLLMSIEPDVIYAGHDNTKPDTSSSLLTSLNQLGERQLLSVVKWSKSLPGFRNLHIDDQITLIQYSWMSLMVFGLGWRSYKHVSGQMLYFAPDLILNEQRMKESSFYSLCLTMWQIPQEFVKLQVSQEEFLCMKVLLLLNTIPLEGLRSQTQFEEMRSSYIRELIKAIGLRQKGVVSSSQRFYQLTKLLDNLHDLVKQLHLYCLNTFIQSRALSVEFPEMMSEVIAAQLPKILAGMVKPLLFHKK

Experiment [13] has the same target. The experiment can be described thus: qHTS assay to identify small molecule antagonists of the progesterone receptor (PR) signaling pathway (AID 1346795; active means well fitted inhibition curve with a large enough effect in the signal ratio in the repeat runs, not every such curve was filed as active; the % refers to the signal ratio). The method in brief:
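Read-out is fluorescence from the LiveBLAzer B/G FRET substrate, cleaved by a UAS-controlled beta-lactamase in PR-UAS-bla HEK293T cells after 16 hr exposure to compound plus 1 nM promegestone (final), followed by 2 hr at room temperature.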

Experiment [14] in a line: qHTS assay to identify small molecule antagonists of the progesterone receptor (PR) signaling pathway - cell viability counter screen (AID 1346798).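 Further: HEK293T PR-UAS-bla cells stimulated with the agonist R5020; series mostly up to about 92 µM; nearly all actives have a fitted effect of over 50% in size.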 The essentials:
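HEK293T PR-UAS-bla, 2% charcoal-stripped FBS; 4 hr pre-plate; cpd + R5020, 16 h 37C; LiveBLAzer read first; then CellTiter-Glo 30 min RT, luminescence.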

Experiment [15] is described as follows: qHTS assay to identify small molecule agonists of the progesterone receptor (PR) signaling pathway - cell viability counter screen (AID 1346799; calls by dose curve; further: nearly all actives have a fitted effect of over 45% in size). The essentials: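 Luminescence from CellTiter-Glo, added after the beta-lactamase FRET read in the same wells, gave cytotoxicity in PR-UAS-bla HEK293T cells treated with compounds for 16 hr at 37C.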
Experiment [16] is described as follows: qHTS assay to identify small molecule antagonists of the TGF-beta/Smad signaling pathway - cell viability counter screen (AID 1346824). Further: nearly all actives have a fitted effect of over 50% in size. The method in brief:
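Cytotoxicity counter-screen run in the same wells as the beta-lactamase Smad reporter read: CellTiter-Glo luminescence after 30 min at room temperature. HEK 293T SBE-bla cells had 5 hr compound exposure at 37 C with TGF-beta1 (0.25 ng/mL stock).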

The nature of experiment [17]: qHTS assay to identify small molecule agonists of the TGF-beta/Smad signaling pathway - cell viability counter screen (AID 1346829). Further: top concentration of the series differs between compounds; nearly all actives have a fitted effect of over 45% in size. The method in brief: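 HEK 293T SBE-bla line, 5 hr compound exposure at 37 C, multiplexed CellTiter-Glo viability read by luminescence.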
The nature of experiment [18]: qHTS assay to identify small molecule agonists of the TGF-beta/Smad signaling pathway (AID 1346859; active means well fitted activation curve with a large enough effect in the signal ratio in the repeat runs, not every such curve was filed as active; the % refers to the signal ratio; further: series mostly up to about 77 µM). The essentials: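 SBE-bla HEK 293T, 4,000 cells/well, plated o/n; cpd in DMSO, 5 hr, 37 C/5% CO2; B/G FRET substrate 2 hr RT; ex 405, em 460/530 nm.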
For experiment [19], the target named is Thyrotropin-releasing hormone receptor (Homo sapiens) (UniProt P34981). The experiment can be described thus: qHTS assay to identify small molecule antagonists of the thyrotropin-releasing hormone receptor (TRHR) signaling pathway (AID 1346877; active means well fitted inhibition curve with a large enough effect in the repeat runs, not every such curve was filed as active; further: series mostly up to about 51 µM). The essentials:
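Kinetic fluorescence (3 min, 1 s resolution) following stimulation with TRH at 1 nM final; HEK293 cells bearing human TRHR; 5 min compound preincubation at RT; concentration-response over 15 points, triplicates.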

Experiment [20] has the same target. The experiment can be described thus: qHTS assay to identify small molecule agonists of the thyrotropin-releasing hormone receptor (TRHR) signaling pathway (AID 1346891; calls by dose curve; further: series mostly up to about 58 µM). The essentials: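 Intracellular calcium rise, read as fluorescence every second for 3 min, served as the agonist signal in dye-loaded HEK293 cells expressing TRHR; each compound ran at 15 concentrations in triplicate.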

The structures appear in SMILES notation. Values joined by “and” are separate entries in the source; they are usually repeats but may differ in a detail not shown here. Identical values can stand only once. Results filed as inconclusive are left out. Active and inactive are the calls of the source. Unless noted, the call rests on the fitted dose curve; in most records, active means well fitted curve in the direction sought with a large enough effect in the repeat runs; inconclusive means weak or mixed curves; inactive means no such curve, though single readings can be large; an effect the other way counts as inactive or inconclusive.

Chain of Thyrotropin-releasing hormone receptor (Homo sapiens) (P34981 whole entry, looked up): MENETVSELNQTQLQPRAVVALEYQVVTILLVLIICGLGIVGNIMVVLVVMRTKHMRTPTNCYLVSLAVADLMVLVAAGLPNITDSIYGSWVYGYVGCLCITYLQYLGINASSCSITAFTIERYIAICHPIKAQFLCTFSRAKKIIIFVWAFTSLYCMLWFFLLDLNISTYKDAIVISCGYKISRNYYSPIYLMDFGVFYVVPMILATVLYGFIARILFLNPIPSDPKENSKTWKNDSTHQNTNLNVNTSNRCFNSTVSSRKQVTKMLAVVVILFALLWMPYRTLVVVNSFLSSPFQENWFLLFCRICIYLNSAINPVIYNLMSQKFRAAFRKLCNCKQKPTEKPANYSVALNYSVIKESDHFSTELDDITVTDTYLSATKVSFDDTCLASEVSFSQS
Chain of Estrogen receptor beta (Homo sapiens) (Q92731 whole entry, looked up): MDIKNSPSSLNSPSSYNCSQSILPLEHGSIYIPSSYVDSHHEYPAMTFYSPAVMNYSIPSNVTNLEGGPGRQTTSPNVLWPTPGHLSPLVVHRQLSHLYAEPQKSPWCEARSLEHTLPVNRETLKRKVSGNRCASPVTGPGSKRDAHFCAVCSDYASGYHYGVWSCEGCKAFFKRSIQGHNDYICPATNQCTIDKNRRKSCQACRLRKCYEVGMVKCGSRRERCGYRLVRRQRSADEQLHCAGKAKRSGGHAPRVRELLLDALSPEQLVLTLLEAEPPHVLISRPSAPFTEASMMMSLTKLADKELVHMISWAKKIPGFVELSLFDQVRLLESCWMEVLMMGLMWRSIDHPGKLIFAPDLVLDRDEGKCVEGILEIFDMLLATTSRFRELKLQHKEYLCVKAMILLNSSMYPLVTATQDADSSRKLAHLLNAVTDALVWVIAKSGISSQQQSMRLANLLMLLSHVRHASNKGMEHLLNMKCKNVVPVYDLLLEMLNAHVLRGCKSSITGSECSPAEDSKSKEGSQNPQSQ
Chain of Estrogen receptor (Homo sapiens) (P03372 whole entry, looked up): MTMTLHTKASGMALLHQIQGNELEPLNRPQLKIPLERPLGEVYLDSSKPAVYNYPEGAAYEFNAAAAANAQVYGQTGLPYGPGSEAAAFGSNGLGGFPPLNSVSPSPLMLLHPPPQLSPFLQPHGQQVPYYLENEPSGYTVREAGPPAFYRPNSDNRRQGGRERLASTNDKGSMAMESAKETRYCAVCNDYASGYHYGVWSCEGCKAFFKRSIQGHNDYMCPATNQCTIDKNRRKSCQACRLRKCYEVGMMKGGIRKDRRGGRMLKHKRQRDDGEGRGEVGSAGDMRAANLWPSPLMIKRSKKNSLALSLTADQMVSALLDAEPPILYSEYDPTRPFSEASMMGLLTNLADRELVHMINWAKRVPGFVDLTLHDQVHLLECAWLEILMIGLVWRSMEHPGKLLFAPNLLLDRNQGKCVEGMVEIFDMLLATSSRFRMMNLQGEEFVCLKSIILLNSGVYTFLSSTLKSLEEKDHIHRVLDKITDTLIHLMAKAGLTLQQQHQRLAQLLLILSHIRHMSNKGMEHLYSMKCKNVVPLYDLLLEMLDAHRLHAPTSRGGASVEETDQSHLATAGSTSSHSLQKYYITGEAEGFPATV
Chain of Androgen receptor (Homo sapiens) (P10275 whole entry, looked up): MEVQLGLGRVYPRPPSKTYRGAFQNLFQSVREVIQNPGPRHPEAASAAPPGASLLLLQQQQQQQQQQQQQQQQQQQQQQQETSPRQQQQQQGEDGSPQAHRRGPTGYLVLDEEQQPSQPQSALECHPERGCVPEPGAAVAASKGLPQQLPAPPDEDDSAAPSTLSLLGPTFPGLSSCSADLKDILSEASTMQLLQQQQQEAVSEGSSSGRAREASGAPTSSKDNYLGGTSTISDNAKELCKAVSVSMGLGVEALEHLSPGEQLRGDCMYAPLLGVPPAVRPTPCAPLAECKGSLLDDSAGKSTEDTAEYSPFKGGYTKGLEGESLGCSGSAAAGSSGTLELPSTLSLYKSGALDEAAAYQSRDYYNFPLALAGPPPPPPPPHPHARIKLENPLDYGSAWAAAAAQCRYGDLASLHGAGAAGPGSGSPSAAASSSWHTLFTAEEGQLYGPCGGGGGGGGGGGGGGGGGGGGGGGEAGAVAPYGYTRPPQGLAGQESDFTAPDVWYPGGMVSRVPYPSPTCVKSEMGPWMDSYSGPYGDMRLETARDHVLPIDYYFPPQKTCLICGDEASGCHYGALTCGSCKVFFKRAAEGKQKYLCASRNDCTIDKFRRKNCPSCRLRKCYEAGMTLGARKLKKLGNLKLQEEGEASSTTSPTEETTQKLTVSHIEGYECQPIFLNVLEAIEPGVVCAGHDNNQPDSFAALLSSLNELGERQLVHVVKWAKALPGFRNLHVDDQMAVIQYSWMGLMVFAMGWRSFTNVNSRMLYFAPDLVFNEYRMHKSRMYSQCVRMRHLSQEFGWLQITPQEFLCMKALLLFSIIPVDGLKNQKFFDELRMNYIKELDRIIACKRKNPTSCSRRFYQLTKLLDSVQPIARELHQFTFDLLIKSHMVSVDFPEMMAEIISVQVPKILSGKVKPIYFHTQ

Take `Cc1ccc(C(=O)Cl)cc1`: the Potency entry in experiment [1], in experiment [2], in [3], in experiment [4], in experiment [5] and in [6] was “inactive” in each case. Besides, the Potency entry in experiment [7], in experiment [8], in [10], in experiment [11], in [12] and in [13] was “inactive” in each case. For the same compound, the Potency entry in experiment [14], in experiment [15], in [16], in experiment [17], in experiment [19] and in [20] was “inactive” throughout. Also, the compound was classed as inactive in [9] and in experiment [18].
Take `Clc1ccc(-c2ccccc2)cc1`: the Potency entry in experiment [1], in experiment [2], in experiment [3], in [5], in experiment [7] and in experiment [8] was “inactive” throughout. For the same compound, the Potency entry in experiment [10], in experiment [12], in [13], in experiment [14], in experiment [15] and in experiment [16] was “inactive” throughout. For the same compound, the Potency result in [17], in experiment [19] and in experiment [20] was “inactive” each time. The call in experiment [9] and in experiment [18] was inactive.
In the case of `CCc1cc(C)cc(CC)c1-c1c(OC(=O)C(C)(C)C)n2n(c1=O)CCOCC2`, the Potency result in experiment [1], in experiment [2], in experiment [3], in [5], in experiment [7] and in experiment [10] was “inactive” in each case. In addition, the Potency entry in experiment [12], in experiment [13], in [15], in experiment [16], in [17] and in experiment [19] was “inactive” throughout. In experiment [20], the Potency entry is “inactive”. In addition, the call in experiment [9] and in experiment [18] was inactive. In addition, in [11], the Potency is 34.4 µM (active).
For the compound `CC(C)[C@H](C(=O)OC(C#N)c1cccc(Oc2ccccc2)c1)c1ccc(OC(F)F)cc1` (stereo not given in full), the Potency entry in [1], in experiment [2], in experiment [3], in [4], in experiment [5] and in experiment [7] was “inactive” each time. The Potency result in experiment [10], in experiment [11], in experiment [12], in experiment [16], in experiment [17] and in experiment [19] was “inactive” in each case. Also, the Potency result in experiment [20] was “inactive”. Moreover, the outcome in [9] and in experiment [18] was inactive.
Regarding `COc1ccc(OC)c(C=O)c1`, the Potency entry in [1], in [2], in [3], in [4], in [5] and in [7] was “inactive” throughout. The Potency result in experiment [11], in [14], in experiment [16] and in [19] was “inactive” in each case. Further, the compound was called inactive in [18].
Regarding `CCN`, the Potency entry in [1], in experiment [2], in experiment [3], in experiment [4], in experiment [5] and in experiment [7] was “inactive” each time. For the same compound, the Potency result in experiment [10], in experiment [11], in experiment [12], in experiment [13], in experiment [15] and in experiment [16] was “inactive” throughout. In experiment [19], the Potency entry was “inactive”. In addition, the compound was called inactive in experiment [18].
With `Clc1ccc(C(c2ccccc2Cl)C(Cl)(Cl)Cl)cc1` (stereo not given), the Potency entry in [1], in experiment [2], in experiment [4], in experiment [7], in [11] and in experiment [12] was “inactive” in each case. Besides, the Potency result in experiment [16], in [19] and in experiment [20] was “inactive” each time. Moreover, the Potency was 6.15 µM (active) and 8.02 µM (active) in [3]; 48.9 µM (active) in experiment [5]. Also, in experiment [18], the call was inactive.
